Compounds without any hit were thinned out: in the full panel of roughly 79,000, 15% have a hit. Values without a mark were called inactive. The source made the active and inactive calls. Rule as the data show it: active = growth inhibition above about 70%; inactive = the rest.
Experiments:
[1] = NCI Yeast Anticancer Drug Screen. Data for the rad50 strain (AID 155);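 also: 0% = growth of vehicle-only cultures of the same strain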; conditions: S. cerevisiae rad50 strain growth inhibition; at 50.0 µM; active compounds read high
How it was run: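 DNA repair mutant yeast, compound exposure, growth read-out; inhibition is taken relative to vehicle.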

[2] = NCI Yeast Anticancer Drug Screen. Data for the mec2-1 strain (AID 157); conditions: S. cerevisiae mec2-1 strain, at 50.0 µM, active compounds read high
How it was run: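 Using mec2-1 yeast: add compound, measure growth, express inhibition versus vehicle-treated cultures.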

[3] = NCI Yeast Anticancer Drug Screen. Data for the sgs1 mgt1 strain (AID 161);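 also: 0% = growth of cultures given vehicle only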; conditions: S. cerevisiae sgs1 mgt1 strain, at 50.0 µM, active compounds read high
How it was run: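 Percent growth inhibition was derived by comparing compound-exposed mutant yeast with vehicle-exposed cultures. The strain carries alterations in DNA damage repair.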

[4] = NCI Yeast Anticancer Drug Screen. Data for the cln2 rad14 strain (AID 165);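 also: 0% = growth equal to vehicle treated cultures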; conditions: S. cerevisiae cln2 rad14 strain, at 50.0 µM, active compounds read high
How it was run: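 Yeast strain cln2 rad14, bearing defects in cell cycle control and DNA repair, serves as the test system; values reflect growth inhibition compared with vehicle.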

[5] = NCI Yeast Anticancer Drug Screen. Data for the bub3 strain (AID 167); conditions: S. cerevisiae bub3 mutant strain, at 50.0 µM, active compounds read high
How it was run: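 In this screen, a yeast mutant lacking normal mitotic checkpoint function is challenged with compound. Relative growth versus vehicle gives the inhibition value.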

[6] = NCI Yeast Anticancer Drug Screen. Data for the mlh1 rad18 strain (AID 175); conditions: S. cerevisiae mlh1 rad18 strain growth inhibition; at 50.0 µM; active compounds read high
How it was run: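 Steps: expose repair-defective yeast to compound; measure growth; express inhibition against vehicle-treated controls.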

Compound | growth inhibition [1] | growth inhibition [2] | growth inhibition [3] | growth inhibition [4] | growth inhibition [5] | growth inhibition [6]
O=C(O)c1onc2ccccc12 | -17.9% | -15.1% | -35.2% | -7.7% | -5.15% | -29.8%
CCOC(=O)c1cnc2c(ccc3ncccc32)c1OCC | -12.2% | -23.1% | 7.8% | 17.2% | 10.8% | 12.1%
N#CC(C(=O)/C(=N\Nc1nc(=S)[nH]n1N)C(C#N)c1ccc(Cl)cc1)c1ccc(Cl)cc1 (stereo unspecified) | -13.3% | -10% | -28.6% | 4.45% | -4.4% | -4.95%
O=[N+]([O-])c1ccc(/C=C/c2cc(N(CCO)CCO)c3ccccc3n2)cc1 | 8.35% | -1.05% | -31.2% | -11.1% | -0.4% | -2.95%
O=C1c2ccccc2C(=O)N1CC#CCN1C(=O)c2ccccc2C1=O | -6.95% | -31.8% | 19.6% | -5.05% | -2.65% | -5.75%
CC(C)=CCc1c(C)cc2cc3c(c(O)c2c1O)C(O)=CC(=O)C3(CC=C(C)C)C/C=C(\C)CO (stereo unspecified) | 54.6% | 37% | 52.5% | 47.2% | 48.9% | 46.1%
C/C=C\CCCCCCCCCCCCCCCC | -1.15% | -12.1% | -0.6% | 13.4% | -6.9% | 16.8%
CC(O)(c1ccco1)c1nc2ccccc2s1 (stereo unspecified) | -10.4% | 15.6% | 0.55% | -6.2% | -1.25% | -11.8%
O=C(Nc1cccc(O)c1)c1ccccc1Cl | 9.3% | -6% | -15.4% | -86.3% | -11.9% | -30.1%
OCCO | -26.4% | -24.1% | -49.3% | -31.6% | -32% | -30.6%
CCN(CC)C(=O)c1ccc(C)c(N=NN(C)C)c1 | -5.7% | -36.2% | -20.9% | -0.15% | -19.9% | -8.75%
COc1ccc(C2c3cc4c(cc3OC(NNS(=O)(=O)c3ccc(C)cc3)C2C)OCO4)cc1 (stereo unspecified) | -22.4% | 12.9% | 9.55% | 4.4% | -5.1% | 34.2%
CCOc1ccc(C(=O)OC)cc1 | 31.1% | -3.45% | 31% | 16.8% | 38.8% | 23.7%
NC(=O)C1CCc2ccccc2C1 (stereo unspecified) | 0.7% | -15.1% | 2.6% | 3% | -5.15% | -9.45%
CCOC1C=CCCO1 (stereo unspecified) | 20% | -2.7% | 8.65% | -6.55% | -7.2% | 5.65%
CCOC(=O)C(NC(C)=O)(C(=O)OCC)C1CCCCC1=O (stereo unspecified) | -10.8% | 2.65% | -33.4% | -3.4% | -10.8% | -20.5%
CSC(=S)n1nc(-c2ccccc2)c(N=Nc2ccccc2[N+](=O)[O-])c1-c1ccccc1 | 31.6% | 12.5% | 20.2% | -30.9% | 18.6% | 29.9%
COC(=O)C1=C(C)N(NC(N)=O)C2(N)N(NC(N)=O)C(C)=C(C(=O)OC)C12C(=O)OC (stereo unspecified) | -9.65% | -31.2% | -43.2% | -9.7% | -4% | -26.4%
C/C=C(/C)c1cccc(OCc2ccccc2)c1OCc1ccccc1 | -19.1% | 9.35% | -5.65% | -21.6% | -17.3% | -7.05%
CCOC(=O)c1nc2ccc(OC)cc2c2c1Cc1ccccc1-2 | -8.55% | -20.9% | -22.1% | 8.3% | 0.55% | -24.4%
CC[n+]1ccc(-c2ccccc2)o1 | 3.6% | 13.1% | 2.25% | 27.3% | 28.4% | -4.75%

Compound | growth inhibition [1] | growth inhibition [2] | growth inhibition [3] | growth inhibition [4] | growth inhibition [5] | growth inhibition [6]
O=C(O)c1ccccc1C(=O)Cc1ccccc1 | -14.7% | -19% | -6.7% | -16% | -29.6% | -9.6%
Cn1c2c(c3ccccc31)=NN1CCN=C1N=2 | 11.2% | -2.95% | -0.15% | -28.2% | 17.2% | 4%
Cc1cc(N(CCC#N)S(=O)(=O)c2ccccc2)ccc1C=O | 25.9% | -34.1% | 13.9% | -9.05% | -9.15% | -4.15%
O=C(CCl)NC(=O)NC1=C(Cl)C(=O)c2ccccc2C1=O | 98% (active) | 98.6% (active) | 98.3% (active) | 97.7% (active) | 98.3% (active) | 97.7% (active)
O=C(O)c1nc(-c2ccc(S(=O)(=O)O)cc2)[nH]c1C(=O)O | -7.15% | -0.25% | 14% | -24.8% | -6.05% | -3.6%
NC(=S)N/N=C1\CCCC1C(O)(C(F)(F)Cl)C(F)(F)Cl (stereo unspecified) | 65.3% | 17.6% | 56.1% | 35% | 29.9% | 62.5%
Cc1cccc(/C=N/NC(=S)N2CCCCCC2)n1 | 89.3% (active) | 93.2% (active) | 92.1% (active) | 92.8% (active) | 92.2% (active) | 89% (active)
Cc1cc(NS(=O)(=O)c2ccc(NC(=O)c3cccc4c(N)c5ccccc5nc34)cc2)no1 | 34.1% | 14.9% | 29.3% | 39.5% | 3.85% | 37%
O=C(NNC(=S)Nc1ccccc1)C12CC3CC(CC(C3)C1)C2 | -12% | 31.4% | 29.8% | 14.7% | 35.5% | 1.3%
CSc1nc(C=O)nc(SC)n1 | 1.25% | -12% | 9.1% | -11.3% | 3.45% | -17.1%
Cc1ccc(C)o1 | -5.3% | 5.5% | -8.65% | -12.2% | -1.1% | 2.6%
COc1ccc(C(C#N)N2CCCCC2)cc1 (stereo unspecified) | 21.6% | -6.25% | -13.5% | 22.1% | 7.05% | 0.4%
COc1cc(/C=C(\C)c2ccc3c(c2)OCO3)cc(OC)c1OC | 15% | 12.6% | 35% | 5.15% | 12.8% | -5.85%
CC(=O)OC1=NCC(OC(C)=O)=NC1 | 5.2% | 13.9% | 2.25% | -16.9% | 2.65% | 6.5%
Cn1c(=Nc2ccc(Cl)cc2)sc2ccccc21 | -8.65% | -31.2% | -21.4% | -36.9% | 1.2% | -21.9%
CN1C(c2ccco2)NC(=O)C12CCN(Cc1ccccc1)CC2 (stereo unspecified) | 24.8% | 7.25% | 15.2% | 10.2% | 16.8% | 16.1%
O=CN(Cc1cnccn1)Cc1cnccn1 | -2.8% | 7.3% | -6.75% | -33.1% | 7% | -14.2%
COC(=O)c1c2c(cc3c1CC1(Cc4ccccc4C1)C3)CCC2 | 1.15% | 11.6% | 17% | 0.6% | 2.6% | 18.6%
CCN(Cc1cc(Cl)cc(C)c1O)Cc1c(O)ccc2ccccc12 | 99.5% (active) | 99.2% (active) | 99.3% (active) | 99.3% (active) | 98.6% (active) | 99.7% (active)
O=S(=O)(O)c1cc(Cl)c(O)c(Cl)c1 | 7.25% | -21.8% | 9.15% | -41.9% | 6.8% | 23.2%

— PubChem BioAssay (NCI)
